Inconclusive results are not listed. A call without a number means that no potency is given here. Calls of active or inactive are those of the source. The call rests on the fitted dose curve; in most records, active means well fitted curve in the direction sought with a large enough effect; inconclusive means small, poorly fitted or top-dose-only effect, or another doubt; inactive means no such curve, though single readings can be large; an effect the other way counts as inactive or inconclusive.

Test [1] is described as follows: Vero cells viability qHTS for Zika virus inhibitors (AID 1347167). An outline of the steps:
(§1)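 To flag cytotoxic protease inhibitors, viability is measured by ATP-dependent luminescence (CellTiter Glo) after cells attached overnight receive compound for 24 to 48 hours in DMEM with 4% FBS.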

Test [2] can be described thus: Tertiary RLuc qRT-PCR qHTS assay for Zika virus inhibitors (AID 1347169). Further: nearly all actives have a fitted effect of over 55% in size. Further: potency means the concentration at half of the fitted maximal effect. An outline of the steps: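 Vero cells (1,000 per well) plated overnight at 37 degrees C, treated with compound in DMSO, then infected with recombinant ZIKV-RLuc (Cambodian) at MOI 1-2 for 48-72 hrs. Live-cell Renilla luciferase substrate added; luminescence read after 1-1.5 hrs.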
A general note: Real-time PCR tracks product formation cycle by cycle.

For test [3], the target named is Lysine-specific demethylase 5B (Homo sapiens) (UniProt Q9UGL1). Nature of the test: Optimization screen for KDM5B Histone Demethylases FDH coupled qHTS against the LOPAC library (AID 1347166). In outline: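 KDM5BDeltaAP (200nM final) in 50mM HEPES pH 7.5, 0.01% Tween-20 was preincubated with compound for 10 min at room temperature. A substrate mix of 12.5uM H3K4Me3, 25uM a-ketoglutarate, ascorbate, Fe2+, NAD+ and formaldehyde dehydrogenase was then added. NADH fluorescence (340/450 nm) was read initially and after 30 min.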
(qHTS replaces the single test concentration by a dilution series.)

A short description of test [4]: HPAF-II Cancer Cell Toxicity qHTS against the NCATS CANVASS Library (AID 1347346). Further: series mostly up to about 38 µM; nearly all actives have a fitted effect of over 55% in size. In outline:
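Cytotoxicity read-out was CellTiter-Glo luminescence after 72 h at 37 degrees C exposure of HPAF-II cells (1000/well) to compounds in an 11-point titration.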

A short description of test [5]: HepG2 cells viability qHTS for Zika virus inhibitors (AID 1347168). In outline:
as §1

Test [6] is described as follows: OV-KATE Cancer Cell Toxicity qHTS against the NCATS CANVASS Library (AID 1347345). The source says:
Natural products and their derivatives continue to be wellsprings of nascent therapeutic potential. However, many laboratories have limited resources for biological evaluation, leaving their previously isolated or synthesized compounds largely or completely untested. To address this issue, the Canvass library of natural products was assembled (https://tripod.nih.gov/canvass), in collaboration with academic and industry researchers, for quantitative high-throughput screening (qHTS) across a diverse set of cell-based and biochemical assays. The pure (>85% purity by liquid chromatography/mass spectrometry [LC/MS]) Canvass library of 346 natural products were submitted by 45 academic laboratories and companies around the world. […] The library was formatted into 1536-well plates and evaluated in 50 qHTS (in an 11-pnt concentration series) bioassays with broad scope of disease-relevant mechanisms. The resulting data set from 50 different assays was then systematically analyzed to identify overall trends and specific natural products with interesting biological activities. […]
Cancer Cell Toxicity protocol for cell lines COV-362, OV-KATE, OV-SAHO, UWB1.289, UWB1.289-WTBRCA1, HEK-293, HPAF-II, Panc-1005, SW1088, or U-118MG. […] Luminescence signal was acquired via the ViewLux plate reader (PerkinElmer) using a clear filter, 2 second exposure and 2x binning settings.

The nature of test [7]: UWB1.289 Cancer Cell Toxicity qHTS against the NCATS CANVASS Library (AID 1347347). Further: series mostly up to about 38 µM; nearly all actives have a fitted effect of over 60% in size. An outline of the steps:
(§2)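 Cells were seeded at 1000 per well, allowed 4 h at 37 degrees C/5% CO2, then pin-treated with an 11-point compound series. After 72 h, viability was read as CellTiter-Glo luminescence following 15min at room temperature.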

Test [8] in a line: OV-SAHO Cancer Cell Toxicity qHTS against the NCATS CANVASS Library (AID 1347348). Further: series mostly up to about 38 µM; nearly all actives have a fitted effect of over 55% in size. An outline of the steps: as §2

Chain of Lysine-specific demethylase 5B (Homo sapiens) (Q9UGL1 whole entry, looked up): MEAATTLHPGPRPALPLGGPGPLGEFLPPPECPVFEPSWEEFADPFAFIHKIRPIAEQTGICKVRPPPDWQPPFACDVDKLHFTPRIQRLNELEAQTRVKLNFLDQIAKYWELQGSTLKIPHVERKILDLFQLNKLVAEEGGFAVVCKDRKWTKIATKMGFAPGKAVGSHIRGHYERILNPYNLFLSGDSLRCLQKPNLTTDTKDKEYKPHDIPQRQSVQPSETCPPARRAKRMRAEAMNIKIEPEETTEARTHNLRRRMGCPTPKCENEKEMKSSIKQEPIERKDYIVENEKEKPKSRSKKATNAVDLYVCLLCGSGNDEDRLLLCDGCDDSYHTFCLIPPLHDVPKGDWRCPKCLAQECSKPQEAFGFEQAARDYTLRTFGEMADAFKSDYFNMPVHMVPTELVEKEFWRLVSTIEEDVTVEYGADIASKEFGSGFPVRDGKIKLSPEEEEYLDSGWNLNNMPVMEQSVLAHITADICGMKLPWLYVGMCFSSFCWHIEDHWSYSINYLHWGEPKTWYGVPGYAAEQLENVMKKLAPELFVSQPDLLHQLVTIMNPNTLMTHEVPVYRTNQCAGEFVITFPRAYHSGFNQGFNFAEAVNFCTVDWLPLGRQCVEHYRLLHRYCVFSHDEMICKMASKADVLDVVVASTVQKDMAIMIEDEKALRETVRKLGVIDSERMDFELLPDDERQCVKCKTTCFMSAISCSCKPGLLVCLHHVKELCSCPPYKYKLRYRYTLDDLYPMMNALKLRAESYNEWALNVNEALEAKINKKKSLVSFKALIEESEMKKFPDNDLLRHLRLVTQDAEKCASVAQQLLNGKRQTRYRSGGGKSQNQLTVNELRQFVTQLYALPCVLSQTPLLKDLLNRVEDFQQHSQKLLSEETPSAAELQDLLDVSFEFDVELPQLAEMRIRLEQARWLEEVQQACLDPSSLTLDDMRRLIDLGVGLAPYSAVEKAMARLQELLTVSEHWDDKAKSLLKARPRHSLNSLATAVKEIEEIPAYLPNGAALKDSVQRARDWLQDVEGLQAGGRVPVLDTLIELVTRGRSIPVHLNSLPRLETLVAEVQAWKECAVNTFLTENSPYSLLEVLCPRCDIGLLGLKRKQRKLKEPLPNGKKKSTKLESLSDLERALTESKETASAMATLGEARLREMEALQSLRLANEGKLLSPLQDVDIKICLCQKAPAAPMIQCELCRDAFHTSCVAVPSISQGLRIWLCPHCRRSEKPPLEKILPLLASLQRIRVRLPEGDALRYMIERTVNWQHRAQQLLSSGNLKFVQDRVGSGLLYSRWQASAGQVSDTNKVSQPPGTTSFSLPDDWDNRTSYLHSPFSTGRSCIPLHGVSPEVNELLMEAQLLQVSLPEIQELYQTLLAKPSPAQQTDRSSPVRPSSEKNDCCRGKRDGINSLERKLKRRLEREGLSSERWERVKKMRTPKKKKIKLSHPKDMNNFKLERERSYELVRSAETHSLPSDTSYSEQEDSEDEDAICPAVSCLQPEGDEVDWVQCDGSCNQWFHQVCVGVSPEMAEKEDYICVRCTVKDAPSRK

`COc1ccc(Br)cc1S(=O)(=O)NC(=O)/C=C/c1ccccc1Cc1ccc2ccccc2c1`: in test [1], the molecule was classed as inactive. As to `O=C(Nc1cccc(C(=O)Nc2ccc(S(=O)(=O)O)c3cc(S(=O)(=O)O)cc(S(=O)(=O)O)c23)c1)Nc1cccc(C(=O)Nc2ccc(S(=O)(=O)O)c3cc(S(=O)(=O)O)cc(S(=O)(=O)O)c23)c1`, the Potency result in test [2] is “inactive”. Same read-out and setting: the same measure for `O=C1NC(=O)/C(=C/c2ccc(-c3ccc(F)cc3O)o2)S1`: “inactive”.

For the molecule `S=C(S)OC1CC2CC1C1CCCC21` (stereo unspecified), in test [3], the molecule was classed as inactive.

In the case of `O=c1cc(-c2ccccc2)oc2c(O)c(O)ccc12`, the molecule was called inactive in test [4]. Take `Cn1c(=O)c2[nH]c(-c3ccccc3)nc2n(C)c1=O`: the call in test [1] and in test [5] was inactive. The Potency result in test [2] was “inactive”. For the molecule `CC(C)(C=O)Cc1cc(C(C)(C)C)c(O)c(C(C)(C)C)c1`, the outcome in test [3] was inactive. For `O=C1O/C(=C/Br)CCC1c1cccc2ccccc12` (stereo unspecified), the call in test [3] was inactive.

For `CSc1ccccc1N1CCN(CCCCCC(=O)NC2CCCc3ccccc32)CC1` (stereo unspecified), the result in test [3] was inactive.

Consider `COc1ccc(/C=C/c2nc(NCCCN(C)C)c3ccccc3n2)cc1`, for which the molecule was classed as inactive in test [1] and in test [5].

Take `CN1CCN(c2cc3c(nn2)Oc2ccccc2N3C)CC1`: the outcome in test [1] and in test [5] was inactive. The Potency entry in test [2] is “inactive”. Take `CN1C2CCC1CC(OC(=O)C(O)c1ccccc1)C2` (stereo unspecified): the molecule was called inactive in test [3]. `C=C[C@@H]1CN2CC[C@@H]1C[C@H]2[C@H](O)c1ccnc2ccc(OC)cc12`: in test [1], the result was inactive. With `NC(=O)C(=O)O`, the result in test [3], in test [1] and in test [5] was inactive. Moreover, the Potency entry in test [2] was “inactive”. As to `Cc1ccc(O)c(N=Nc2ccccc2)n1`, the molecule was called inactive in test [3]. For the molecule `O=C(O)c1cc(O)c(O)c(O)c1`, the result in test [6], in test [4], in test [7] and in test [8] was inactive.

As to `CN(C)c1nc(N)c(C(=O)N=C(N)N)nc1Cl`, the result in test [3] was inactive.

In the case of `NCC1OC(O[C@H]2[C@H](O)[C@@H](OC3C(O)C(N)CC(N)C3OC3OC(CO)C(O)C(O)C3N)O[C@@H]2CO)C(N)C(O)C1O` (stereo partly specified), the molecule was called inactive in test [3]. Regarding `CCCCCCCCCCCCCCCC(=O)NCC(COP(=O)([O-])OCC[N+](C)(C)C)OCC` (stereo unspecified), in test [3], the outcome was inactive. The same measure, in the same setting: next, `CNC(=O)[C@H]1O[C@@H](n2cnc3c(NCc4cccc(I)c4)ncnc32)[C@H](O)[C@@H]1O`: “inactive”. Regarding `CN(C)c1nc2c(Br)c(Br)c(Br)c(Br)c2[nH]1`, the molecule was called inactive in test [3]. Turning to `NS(=O)(=O)C#Cc1ccccc1`, the outcome in test [3] was inactive.

Regarding `COc1cccc(OC)c1OCCNCC1COc2ccccc2O1` (stereo unspecified), the result in test [3] was inactive. Consider `COC(=O)c1c(C)[nH]c(C)c1C(=O)c1ccccc1Cc1ccccc1`, for which the result in test [3] was inactive.

On to `O=C(O)[C@@H]1C[C@@H](C(=O)O)N1`, for which the outcome in test [3] was inactive. With `O=C(O)CC1CCCc2ccccc2C1O` (stereo unspecified), the molecule was classed as inactive in test [3]. In the case of `CC(C)Cc1ccc([C@H](C)C(=O)O)cc1`, the molecule was called inactive in test [3]. On to `Oc1cc2c(cc1O)CN(C(=S)NCCc1ccc(Cl)cc1)CCC2`, for which the outcome in test [3], in test [1] and in test [5] was inactive. In addition, the Potency in test [2] is 13.1 µM (active).

In the case of `Cc1ccccc1CNc1ncnc2c1ncn2C1OC(CO)C(O)C1O` (stereo unspecified), the call in test [3], in test [1] and in test [5] was inactive. Further, in test [2], the Potency result was “inactive”. Consider `CC[C@@H](C)[C@H]1O[C@]2(CC[C@H]1C)C[C@@H]1C[C@@H](CC=C(C)[C@@H](O[C@H]3C[C@H](OC)[C@@H](O[C@H]4C[C@H](OC)[C@@H](O)[C@H](C)O4)[C@H](C)O3)[C@@H](C)C=CC=C3CO[C@@H]4[C@H](O)C(C)=C[C@@H](C(=O)O1)[C@]34O)O2`, for which, in test [3], the call was inactive. Moreover, the Potency in test [2] was 3.7 µM (active). In the case of `CC(N)C(=O)OC(C)(C)Cc1ccc(Cl)cc1` (stereo unspecified), the outcome in test [3] was inactive. As to `CCCCN(CC)c1nc(C)nc2c1c(C)cn2-c1c(C)cc(C)cc1C`, the call in test [1] and in test [5] was inactive. Take `CCCCCCCCCCCCCCCCCC(=O)NCC(COP(=O)([O-])OCC[N+](C)(C)C)OCC` (stereo unspecified): in test [3], the molecule was classed as inactive. Same read-out and setting: the same measure for `Cc1cc(NC2CCCCC2)nc(-n2nc(C)cc2C)n1`: “inactive”. For `Nc1nc(Nc2ccccc2)nc2c1ncn2[C@@H]1O[C@H](CO)[C@@H](O)[C@H]1O`, in test [3], the molecule was called inactive. Still for that read-out and setting: next, `OC[C@H]1O[C@@H](n2cnc3c(NC4CCCC4)ncnc32)[C@H](O)[C@@H]1O`: “inactive”.

Turning to `COC(=O)C1=C(C)NC(C)=C(C(=O)OC)C1c1cccc(NC(=O)NCCCN2CCC(c3cccc(OC)c3)CC2)c1`, the molecule was classed as inactive in test [1]. Take `C#CCN1C(C)=C(C(=O)OC)C(c2cccc([N+](=O)[O-])c2)C(C(=O)OCC)=C1C` (stereo unspecified): the result in test [3] was inactive. For `N=c1ccn2c(n1)O[C@H]1[C@H](O)[C@@H](CO)O[C@H]12`, the molecule was called inactive in test [3]. As to `S=c1[nH]c(-c2ccccc2)cn1-c1ccccc1`, the outcome in test [1] and in test [5] was inactive. Further, the Potency entry in test [2] is “inactive”.

The values are drawn from PubChem BioAssay (NCATS).
